From PubChem
The list is not random: actives were taken first. Their share in the collection is about 7.8%.
HCMV inh: qHTS Assay for inhibitors of the human cytomegalovirus (HCMV); HFF cells, HCMV-luciferase reporter, 72 h; active compounds read low; activity change, negative = inhibition, % at 57.5 µM; hit rate 4.5% among 410,000; AID 1259415, 2018; in the data active = activity change below about -60%; inconclusive = no clear call, values can overlap the other calls; inactive = above about -39%
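After 16 h attachment at 37C, HFF cells received test compound and HCMV-luciferase (1 PFU/cell); reporter luminescence read 72 h later, data normalized against buffer-only and known inhibitor Salinomycin.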
HCV inh: qHTS Assay for Inhibitors of Hepatitis C Virus (HCV); hit rate 3.4% among 340,000; AID 651820, 2012; Potency, µM (top dose mostly 41.8 µM), usual class: inhibitors; Huh7.5.1 HCVcc-Cre infection, luciferase reporter, 44 h; active = well fitted inhibition curve with a large enough effect; inconclusive = small, poorly fitted or top-dose-only effect, or another doubt; inactive = no such curve, though single readings can be large or run the other way
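Whole-lifecycle infectious HCVcc-Cre system; cells 1,000/well, compound then virus (~0.5 moi) added 4 h after plating, 44 h culture. Luciferase read 15 sec following 15 min substrate incubation, room temp.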
MARV entry inh: qHTS for inhibitors of binding or entry into cells for Marburg Virus; Marburg virus pseudotyped entry inhibition, cell reporter; Potency, µM (top dose mostly 37.8 µM), most hits filed as inhibitors; hit rate 1.8% among 300,000; AID 540276, 2011; calls by dose curve; tested in HEK293 cells
VACV Venus inh: qHTS for Stage-Specific Inhibitors of Vaccinia Orthopoxvirus: Venus Reporter Primary qHTS. AID 720580, 2013. Vaccinia virus Venus reporter expression, fluorescence. hit rate 0.46% among 330,000. Potency, µM (titrated, usually from 36.5 µM), hits mostly inhibitors; calls by dose curve; tested in A549 cells; note: nearly all actives have a fitted effect of over 30% in size
Lassa entry inh: qHTS for Inhibitors of binding or entry into cells for Lassa Virus | Lassa virus pseudotype entry inhibition, cell reporter | Potency, µM (series often up to 37.9 µM), actives largely listed as inhibitors | hit rate 1.2% among 300,000 | AID 540256, 2011; calls by dose curve; tested in HEK293 cells; note: nearly all actives have a fitted effect of over 50% in size
VACV mCherry inh: qHTS for Stage-Specific Inhibitors of Vaccinia Orthopoxvirus: mCherry Reporter Primary qHTS | Vaccinia virus mCherry reporter infection, fluorescence | Potency, µM (highest dose often 36.5 µM), actives largely listed as inhibitors | hit rate 0.63% among 310,000 | AID 720579, 2013; calls by dose curve; tested in A549 cells; note: nearly all actives have a fitted effect of over 35% in size
A number is an active result; . = inactive; ? = inconclusive; / = not tested or not shown.

SMILES | HCMV inh | HCV inh | MARV entry inh | VACV Venus inh | Lassa entry inh | VACV mCherry inh
COC(=O)c1cc(NC(=O)CN(c2cccc(OC)c2)S(=O)(=O)c2ccccc2)ccc1Cl | ? | ? | 15.8µM | ? | 10µM | ?
CC(=O)c1c(C)[nH]c(C(=O)Nc2ccc3c(c2)OCCO3)c1C | . | . | ? | . | ? | .
Cc1nc(N2CCCC2)ncc1C(=O)NCc1cccc(Cl)c1 | . | / | / | . | . | .
COc1ccccc1/C=C1\SC(=S)N(CCC(=O)N2CCCCC2CCO)C1=O (stereo not given) | -77 | ? | ? | . | . | .
O=C(NCc1cccc(Cl)c1)c1ccc2c(Cl)c3c(nc2c1)CCCC3 | -78 | / | . | . | . | .
CCC1=NN2C(=N)/C(=C\c3cccn3-c3ccc(C)c(C)c3)C(=O)N=C2S1 | . | ? | . | . | . | .
CCc1nn2cc(C(=O)c3cc(C)ccc3O)cnc2c1-c1ccc(F)cc1 | . | ? | ? | . | . | .
O=C(NNc1cc(Cl)cc(Cl)c1)c1sccc1Cl | / | / | / | . | / | .
O=C(O)CCC(=O)Nc1ccc(N=Nc2ccccc2)cc1 | / | . | . | . | . | .
COC(C(=O)Nc1ccc(F)cc1)c1ccccc1 (stereo not given) | . | . | . | . | . | .
CCn1c(C)c(C)c2cc(C(=O)N3CCc4ccccc4C3)ccc21 | -85 | ? | / | / | / | /
CC(NC(=O)c1cccnc1)c1nnc2n1CCN(Cc1ccc(-c3ccccc3)cc1)CC2 (stereo not given) | / | / | / | . | / | .
COC(=O)c1[nH]c2ccc(C)cc2c1NC(=O)CN1CCC(C)CC1 | . | ? | . | . | . | .
O=c1c2ccccc2sc2ccc(C#CC3(O)CCCCC3)cc12 | -100 | ? | / | ? | / | .
CCOc1ccc(C(=O)N/N=C/c2ccc(SC)cc2)cc1 | . | . | . | . | 2.8µM | .
CCCCN(CCCNC(=O)c1cc(Nc2ccc(OC)cc2)nc2ccccc12)Cc1ccccc1 | -71 | / | . | . | . | .
CCOC(=O)N1CCN(C(=O)c2ccc(Cn3c(=S)[nH]c4ccc(Br)cc4c3=O)cc2)CC1 | -94.9 | ? | ? | . | 3.98µM | .
CCCCN(CCCC)c1ccc(Cn2ccc3ccccc32)cc1 | / | / | / | . | / | .
N=c1sccn1CC(=O)NCc1ccc(Cl)cc1Cl | . | . | 12.6µM | . | . | .
Cc1cccc(-n2cc(-c3ccc([N+](=O)[O-])cc3)[nH]c2=S)c1 | . | . | . | . | ? | .
COc1ccccc1N1CCN(c2ncnc3c2c(-c2ccccc2)cn3-c2cccc(C)c2)CC1 | . | / | / | . | . | .
CCSc1nnc(C(C)NS(=O)(=O)c2cccc(Cl)c2C)n1C (stereo not given) | / | / | / | . | / | .
CCc1cccc(CC)c1NC(=O)COC(=O)c1cccc(S(=O)(=O)N2CCc3ccccc3C2)c1 | . | . | ? | . | ? | .
CC1CCCCC1NC(=S)NC(=O)c1sc2ccccc2c1Cl (stereo not given) | . | . | . | . | . | .
CCN(c1cccc(C)c1)S(=O)(=O)c1ccc(N2CCCCS2(=O)=O)cc1 | . | / | / | . | . | .
SMILES | HCMV inh | HCV inh | MARV entry inh | VACV Venus inh | Lassa entry inh | VACV mCherry inh
COc1ccc(OCc2cc(C(=O)N3CCCC(CO)C3)no2)c2ccccc12 (stereo not given) | . | ? | . | . | . | .
Cc1ccc(N2C(=O)c3cccc([N+](=O)[O-])c3C2=O)cc1C | . | . | . | . | . | .
CC(=O)c1cccc(NC(=O)c2c(F)c(F)c(F)c(F)c2F)c1 | . | ? | . | 10µM | . | /
COc1cccc2c(N/N=C/c3ccc(O)c(O)c3)cc(C)nc12 | . | ? | . | . | . | .
Cc1ccc(C)c(N=Nc2ccc(O)c3ncccc23)c1 | -84 | 6.3µM | / | / | / | /
CCOC(=O)C1(CCOc2ccccc2)CCN(Cc2cccc3c2OCO3)CC1 | . | 10µM | ? | . | ? | .
Cc1nn2cc(-c3ccc(OC(C)C)cc3)nc2s1 | . | / | ? | . | ? | .
CNCC(O)Cn1c2c(c3ccccc31)CCCC2 (stereo not given) | . | 10µM | ? | / | . | /
COC1CCCC(c2nc(N)nc(SC)c2C#N)C1 (stereo not given) | / | / | . | / | / | /
O=C(NC1CCN(Cc2ccccc2)C1)c1cc(COc2ccc(F)cc2F)on1 (stereo not given) | -102.4 | . | / | / | / | /
CCOC(=O)c1ccc(N2C(=O)c3n[nH]c(C)c3C2c2ccccn2)cc1 (stereo not given) | . | . | / | . | / | .
Cc1cc(C)nc(Sc2ccc3nnnn3n2)n1 | . | . | . | 3.55µM | . | 0.501µM
O=C(Nc1ccc(-c2nc3ccccc3o2)cc1)c1ccc(N2C(=O)C3C4C=CC(C4)C3C2=O)cc1 (stereo not given) | . | 4µM | . | . | 15µM | .
COc1ccc(N2CCN(C(CNC(=O)c3ccc(C)cc3)c3ccc4c(c3)OCO4)CC2)cc1 (stereo not given) | . | / | / | . | ? | .
Cc1cc(C)c(C2=NOC3C4CCC(C4)C23)c(C)c1 (stereo not given) | -63 | . | . | . | . | .
CN(C)CC/C=C1\c2ccccc2COc2ccccc21 | . | ? | 4µM | . | ? | .
Cc1cccc(C)c1NC(=O)CCCSc1nnc(-c2ccc(F)cc2)n1-c1ccccc1 | -69 | ? | ? | ? | ? | .
CCS(=O)(=O)c1nc(S(=O)(=O)c2ccc(Cl)cc2)c(NCc2ccc(Cl)cc2)s1 | . | / | . | . | . | .
CCC(C)(C)n1nnnc1C(c1cccc(C#N)c1)N1CCN(c2cc(C)ccc2C)CC1 (stereo not given) | . | . | 2.91µM | . | ? | .
COc1ccc([C@]23Cc4ccccc4[C@H](O2)C2=C(CC(C)(C)CC2=O)O3)cc1 | / | / | . | / | / | /
COc1cc(OC)c(OC)cc1CN1CCCC(n2cc(C(=O)N3CCCCC3)nn2)C1 (stereo not given) | / | / | / | . | / | .
COc1cc2c(NC3CCN(C(C)C)CC3)nc(N3CCCN(C)CC3)nc2cc1OCCOCCN(C)C | / | / | / | 1.8µM | / | 1.6µM
O=C(Nc1ccc(-c2nc3ccccc3o2)cc1)c1cc(-n2cnnc2)ccc1Cl | -96.6 | ? | ? | / | ? | /
COc1ccc(NC(=O)N2CCc3c(sc4c3CCCC4)C2c2ccccc2OC)cc1 (stereo not given) | . | / | / | . | . | .
Cc1ccc2c(c1)nnn2C1CCN(S(=O)(=O)c2ccc(C(=O)N3C(C)CCCC3C)cc2)CC1 (stereo not given) | -73 | 6.3µM | 7.9µM | . | ? | .
OCCN1CCN(CC(O)COc2ccc(C34CC5CC(CC(C5)C3)C4)cc2)CC1 (stereo not given) | -96 | 13µM | ? | ? | ? | .
O=C(c1ccc2nc[nH]c2c1)N1CCN(c2ncc(C(F)(F)F)cc2Cl)CC1 | -70 | ? | . | ? | . | ?
